The panel holds about 83,000 compounds, 20% with a hit somewhere; the sample as a whole holds those more often.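 The test compound was applied at a single concentration to cells in 96-well plates for 48 hours, and percent growth was recorded.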 Active and inactive are the calls of the source.
Test system: HT29 colon
Assay: NCI-60 one-dose screen, 48 h (100 = growth as untreated, 0 = no growth, -100 = all killed)
Conditions: 10 µM
Protocol: Growth inhibition of the HT29 human tumor cell line is measured as a screen for anti-cancer activity. Cells are grown in 96 well plates and exposed to the test compound for 48 hours. Compounds are tested at a single concentration, which is 10^-5 M for most compounds. The reported endpoint is percent growth (GI% or GIPRCNT), where numbers from 0 - 100% represent growth inhibition, and numbers from -100% - 0 represent cell death. For example, a value of 40 represents 60% growth inhibition. A value of 0 means no net growth occurred over the course of the experiment. A value of -40 indicates 40% of cells at the beginning of the experiment died by the end of the experiment. A value of -100 means all cells are dead at the end of the experiment.
NCI-60 Human Tumor Cell Lines Screen was performed using the standard one-dose NCI protocol, which is described in more detail at https://dtp.cancer.gov/discovery_development/nci-60/default.htm.
Compounds with GIPRCNT values below 10 were considered active. Activity score was based on GIPRCNT using the following formula: […]
Score is 0 for GIPRCNT values of 100 or above, 50 for GIPRCNT values of 0, and 100 for GIPRCNT values of -100.

| SMILES | growth |
| --- | --- |
| C[N+](C)(C)c1ncnc2nc[nH]c12 | 104% (inactive) |
| CCN(CC)CCOc1nc2ccccc2c2c1-c1ccc(OC)cc1C2=O | -12.9% (active) |
| COc1ccc(/C(=C2/O[C@@H]([C@H]3COC(C)(C)O3)[C@H]3OC(C)(C)O[C@@H]23)c2cc(OC)c(OC)c(OC)c2)cc1O | 113% (inactive) |
| COc1ccc2c(c1)N(CCO)C1=C(C(=O)OC1)C2c1cc(OC)c(OC)c(OC)c1 (stereo not given) | -4.82% (active) |
| O=C1/C(=C\c2ccc(Cl)cc2)CN(C(=S)Nc2ccccc2)C/C1=C\c1ccc(Cl)cc1 | -77% (active) |
| Cc1cn(C2CCCCO2)c(=O)nc1NO (stereo not given) | 110% (inactive) |
| COc1cc(C(=C2O[C@@H]([C@H]3COC(C)(C)O3)[C@H]3OC(C)(C)O[C@@H]23)c2cc(OC)c(OC)c(OC)c2)cc(OC)c1OC | 114% (inactive) |
| O=C1/C(=C\c2ccccc2)CN(C(=O)c2ccccc2)C/C1=C\c1ccccc1 | -48.5% (active) |
| CN(C)CCS(=O)(=O)CCN(C)C | 109% (inactive) |
| COc1cc(NC(=O)c2sc3nc4c(cc3c2N)C(O)CCC4)cc(OC)c1 (stereo not given) | 67% (inactive) |
| O=C(Nc1cccc(-n2cc(-c3ccncc3)c(-c3ccc(O)c(Cl)c3)n2)c1)c1ccc(N2CCOCC2)c(C(F)(F)F)c1 | 12.4% (inactive) |
| O=C(Nc1nc2ccc(F)cc2s1)c1cc(-c2ccc(F)cc2)n2nc(-c3ccccc3)cc2n1 | 92.7% (inactive) |
| Nc1c(C(=O)Nc2ccccc2)sc2nc3c(cc12)CCCC3 | 10.1% (inactive) |
| O=C1ON=[N+](c2ccc(Cc3ccc([N+]4=NOC(=O)C4CN4CCOCC4)cc3)cc2)C1CN1CCOCC1 (stereo not given) | 89.7% (inactive) |
| COc1ccc2c(c1)O/C(=C\c1ccc([N+](=O)[O-])o1)C2=O | -33.1% (active) |
| O=C1Nc2ccc(Cl)cc2/C1=C\c1c(-c2ccc(Cl)cc2)nc2sc(C3CC3)nn12 | 61.8% (inactive) |
| CC(=O)c1nc2ccccc2n1CCN1CCN(C)CC1 | -3.6% (active) |
| COc1cc([C@@H]2c3cc4c(cc3C(Br)[C@H]3COC(=O)[C@H]23)OCO4)cc(OC)c1OC (stereo not given in full) | -10.4% (active) |
| COc1cc(-c2cc(/C=C/C(=O)c3ccc(Cl)c(Cl)c3)[nH]n2)cc(OC)c1OC | 58.3% (inactive) |
| COc1ccc(-c2nc3ccccn3c2-c2nnc(-c3cc(OC)c(OC)c(OC)c3)o2)cc1 | 70.4% (inactive) |

| SMILES | growth |
| --- | --- |
| CCOC(=O)c1ccc(NC(=O)Nc2ncc(Cl)cc2Cl)cc1 | 95.3% (inactive) |
| O=C1NC(=O)c2ncccc21 | 108% (inactive) |
| COc1cc(-c2cc(/C=C3\C(=O)Nc4cc(Cl)ccc43)[nH]n2)cc(OC)c1OC | 28.3% (inactive) |
| CCCC1(CC(=O)O)OCCc2c1[nH]c1ccccc21 (stereo not given) | 110% (inactive) |
| CC(C)=CCc1cc(O)cc2c1OC(C=C(C)C)C1=C2C(=O)C2=C(C1=O)S(=O)(=O)CCN2 (stereo not given) | 64.8% (inactive) |
| CN(CCc1ccccn1)c1ccccc1 | 102% (inactive) |
| CC[C@H](C)C(=O)O[C@H]1CCC=C2C=C[C@H](C)C(CCC3C[C@@H](O)CC(=O)O3)[C@H]21 (stereo not given in full) | 92.3% (inactive) |
| COc1ccc(NC(=O)CSc2nc3ccccc3c(=O)n2CCc2ccccc2)cc1 | 110% (inactive) |
| Nc1c(C(=O)Nc2ccccc2Cl)sc2nc3c(cc12)C(=O)CCC3 | 40.2% (inactive) |
| CCN(CC)Cc1cc(Nc2ccnc3cc(Cl)ccc23)ccc1OC | 33.7% (inactive) |
| O=C(Nc1cccc(-n2cc(-c3ccncc3)c(-c3cc(O)cc(Cl)c3)n2)c1)c1ccc(N2CCOCC2)c(C(F)(F)F)c1 | 16.9% (inactive) |
| CC/C(=N\N=C(/CC)c1ccc(Br)cc1)c1ccc(Br)cc1 | 74.1% (inactive) |
| Cc1cccc(C)c1NC(=O)c1sc2nc3c(cc2c1N)C(=O)CCC3 | 85.6% (inactive) |
| Clc1ccc(Sc2nc(NC3CC3)nc(Sc3ccc(Cl)cc3)n2)cc1 | 48.8% (inactive) |
| COc1ccc2c(c1)sc1nc(-c3ccccc3)c(-c3cccnc3)n12 | 91.5% (inactive) |
| Cc1ccc(S(=O)(=O)OCCN(CCOS(=O)(=O)c2ccc(C)cc2)c2c[nH]c(=O)[nH]c2=O)cc1 | 99.7% (inactive) |
| Cc1cc(O)c(C(C)(C)C)cc1Sc1cc(C(C)(C)C)c(O)cc1C | 97.1% (inactive) |
| O=C(Nc1ccncc1)C(=O)c1cn(S(=O)(=O)c2cccc3ccccc23)c2ccccc12 | 42.7% (inactive) |
| CCOC(=O)C1CCc2c(ccc3ccccc23)N1CCC#N (stereo not given) | 100% (inactive) |
| CCCCC/C=C/C(=O)CCc1ccc(O)c(OC)c1 | 93.1% (inactive) |

From PubChem BioAssay (NCI)
